Results filed as inconclusive are left out. The source made the active and inactive calls. Unless noted, the call rests on the fitted dose curve; in most records, active means well fitted curve in the direction sought with a large enough effect in the repeat runs; inconclusive means weak or mixed curves; inactive means no such curve, though single readings can be large; an effect the other way counts as inactive or inconclusive.
Assays:
[1] = qHTS assay to identify small molecule antagonists of the sonic hedgehog signaling (Shh) pathway (AID 1259369; calls by dose curve; further: nearly all actives have a fitted effect of over 45% in size; further: potency means the concentration at half of the fitted maximal effect)
Method in brief: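 Read-out is luminescence from a firefly luciferase gene controlled by the Gli1 response element, in 3T3Gli1-Luc cells pre-incubated 4hr then exposed to compounds and conditioned medium for 24hr.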

[2] = qHTS assay to identify small molecule agonists of the androgen receptor (AR) signaling pathway in the presence of an antagonist - cell viability counter screen (AID 1259379);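 further: MDA-kb2 human breast cancer cells carrying an MMTV luciferase reporter; series mostly up to about 92 µM; nearly all actives have a fitted effect of over 25% in size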
Method in brief: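 Each compound was tested at 15 concentrations on MDA-kb2 cells in the presence of 3.0uM nilutamide. Viability was measured by CellTiter-Fluor fluorescence after a 16 hr incubation at 37C in a CO2-free atmosphere.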

[3] = qHTS assay to identify small molecule agonists of the estrogen receptor beta (ER-beta) signaling pathway - cell viability counter screen (AID 1259380); further: nearly all actives have a fitted effect of over 30% in size; further: potency means the concentration at half of the fitted maximal effect
Method in brief: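 Compounds dissolved in DMSO were pin-transferred onto ER-beta-UAS-bla HEK293T cells that had settled 6 hr, and exposure ran 16 hr at 37C. Following the reporter read, CellTiter-Glo luminescence after 30 min at room temperature indicated cytotoxicity.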

[4] = target: Androgen receptor (Homo sapiens) (UniProt P10275); assay: qHTS assay to identify small molecule agonists of the androgen receptor (AR) signaling pathway in the presence of an antagonist (AID 1259381; calls by dose curve; further: nearly all actives have a fitted effect of over 15% in size)
Chain of Androgen receptor (Homo sapiens) (P10275 whole entry, looked up): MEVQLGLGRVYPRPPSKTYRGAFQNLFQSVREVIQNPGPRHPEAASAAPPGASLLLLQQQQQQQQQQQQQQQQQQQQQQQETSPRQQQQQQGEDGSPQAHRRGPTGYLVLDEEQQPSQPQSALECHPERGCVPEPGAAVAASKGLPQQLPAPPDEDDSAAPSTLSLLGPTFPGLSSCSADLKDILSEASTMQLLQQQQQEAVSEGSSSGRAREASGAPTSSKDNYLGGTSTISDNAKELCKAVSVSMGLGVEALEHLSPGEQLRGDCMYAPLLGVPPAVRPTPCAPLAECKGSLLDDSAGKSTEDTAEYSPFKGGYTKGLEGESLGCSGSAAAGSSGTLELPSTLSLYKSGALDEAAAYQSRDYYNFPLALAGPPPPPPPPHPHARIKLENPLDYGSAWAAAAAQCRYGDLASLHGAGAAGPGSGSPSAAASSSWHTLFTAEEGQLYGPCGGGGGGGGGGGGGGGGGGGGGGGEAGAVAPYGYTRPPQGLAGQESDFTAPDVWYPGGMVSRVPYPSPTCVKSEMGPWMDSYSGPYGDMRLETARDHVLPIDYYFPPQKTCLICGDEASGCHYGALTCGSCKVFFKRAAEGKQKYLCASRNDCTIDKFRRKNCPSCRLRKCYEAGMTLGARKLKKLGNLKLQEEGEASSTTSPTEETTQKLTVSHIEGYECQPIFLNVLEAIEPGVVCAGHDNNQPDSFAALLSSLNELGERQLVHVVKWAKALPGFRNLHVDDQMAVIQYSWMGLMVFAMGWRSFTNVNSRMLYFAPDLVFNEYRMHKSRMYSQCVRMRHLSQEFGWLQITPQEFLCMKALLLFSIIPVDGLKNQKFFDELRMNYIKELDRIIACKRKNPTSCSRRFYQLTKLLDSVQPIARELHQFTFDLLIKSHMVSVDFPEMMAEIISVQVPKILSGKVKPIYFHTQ
Method in brief: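 Plated MDA-kb2 cells (3,000/well) were pre-incubated 5hr, given nilutamide (3.0uM final) or buffer, then dosed with compounds in DMSO at 15 concentrations. Luciferase activity was quantified by luminescence after 16hr at 37C.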

[5] = qHTS assay to identify small molecule antagonists of the estrogen receptor beta (ER-beta) signaling pathway - cell viability counter screen (AID 1259382);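 further: HEK293T cells carrying ER-beta-UAS-bla reporter stimulated with estradiol; series mostly up to about 92 µM; nearly all actives have a fitted effect of over 55% in size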
Method in brief: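 CellTiter-Glo ATP luminescence measured after the LiveBLAzer read in the same wells; ER-beta-UAS-bla HEK293T cells, 16 hr compound treatment with 1nM 17-beta-estradiol agonist at 37C, 5% CO2.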

[6] = qHTS assay to identify small molecule agonists or antagonists of the thyroid stimulating hormone receptor (TSHR) signaling pathway - wild type cell line counter screen (AID 1259384; calls by dose curve)
Method in brief: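 Counter screen in untransfected Hek293: compounds (15-point titration, triplicate) plus phosphodiesterase inhibitor Ro20-1724 added after 18 h plating; 30 min RT. Intracellular cAMP via competitive d2/cryptate immunoassay, 1 h incubation.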

[7] = target: Thyrotropin receptor (Homo sapiens) (UniProt P16473); assay: qHTS assay to identify small molecule antagonists of the thyroid stimulating hormone receptor (TSHR) signaling pathway (AID 1259385; calls by dose curve; further: nearly all actives have a fitted effect of over 20% in size)
Chain of Thyrotropin receptor (Homo sapiens) (P16473 whole entry, looked up): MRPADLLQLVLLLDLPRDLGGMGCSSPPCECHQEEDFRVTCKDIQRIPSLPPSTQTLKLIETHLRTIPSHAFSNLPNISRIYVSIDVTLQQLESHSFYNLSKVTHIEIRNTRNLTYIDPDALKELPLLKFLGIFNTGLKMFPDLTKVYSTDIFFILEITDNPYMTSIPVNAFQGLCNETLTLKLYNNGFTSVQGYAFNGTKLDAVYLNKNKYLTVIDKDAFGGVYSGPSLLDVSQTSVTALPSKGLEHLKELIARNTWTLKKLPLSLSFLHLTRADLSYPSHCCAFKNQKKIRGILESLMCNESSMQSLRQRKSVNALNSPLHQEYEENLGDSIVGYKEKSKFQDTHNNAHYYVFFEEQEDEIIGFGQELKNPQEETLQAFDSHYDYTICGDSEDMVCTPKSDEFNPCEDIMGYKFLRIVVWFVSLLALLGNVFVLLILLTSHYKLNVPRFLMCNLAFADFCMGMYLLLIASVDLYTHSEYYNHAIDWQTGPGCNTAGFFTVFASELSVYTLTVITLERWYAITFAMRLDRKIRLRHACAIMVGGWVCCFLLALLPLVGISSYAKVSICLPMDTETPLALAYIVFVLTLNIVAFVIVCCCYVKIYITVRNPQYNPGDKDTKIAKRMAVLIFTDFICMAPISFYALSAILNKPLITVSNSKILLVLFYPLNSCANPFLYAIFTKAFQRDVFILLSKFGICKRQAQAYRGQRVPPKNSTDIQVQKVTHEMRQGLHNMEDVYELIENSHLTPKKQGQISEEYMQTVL
Method in brief: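 Antagonist mode: compound-treated TSHR-expressing HEK293 cells were stimulated with 1.5 ng/mL TSH (final) in presence of Ro20-1724 for 30 min at RT. HTRF cAMP detection after 1 h; each compound tested at 15 concentrations, triplicate.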

[8] = qHTS assay to identify small molecule agonists of the estrogen receptor alpha (ER-alpha) signaling pathway in the presence of an antagonist - cell viability counter screen (AID 1259386);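 further: series mostly up to about 92 µM; cells exposed to compounds for 22 h at 37 °C before the viability read; nearly all actives have a fitted effect of over 30% in size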
Method in brief: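 Using estrogen-depleted VM7Luc4E2 cells, the 15-concentration compound series was applied together with 10.0nM ICI-182,780 and incubated 22hr at 37C/5% CO2. Cell viability was then scored by CellTiter-Fluor.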

[9] = target: Progesterone receptor (Homo sapiens) (UniProt P06401); assay: qHTS assay to identify small molecule antagonists of the progesterone receptor (PR) signaling pathway (AID 1346795; active means well fitted inhibition curve with a large enough effect in the signal ratio in the repeat runs, not every such curve was filed as active; the % refers to the signal ratio)
Chain of Progesterone receptor (Homo sapiens) (P06401 whole entry, looked up): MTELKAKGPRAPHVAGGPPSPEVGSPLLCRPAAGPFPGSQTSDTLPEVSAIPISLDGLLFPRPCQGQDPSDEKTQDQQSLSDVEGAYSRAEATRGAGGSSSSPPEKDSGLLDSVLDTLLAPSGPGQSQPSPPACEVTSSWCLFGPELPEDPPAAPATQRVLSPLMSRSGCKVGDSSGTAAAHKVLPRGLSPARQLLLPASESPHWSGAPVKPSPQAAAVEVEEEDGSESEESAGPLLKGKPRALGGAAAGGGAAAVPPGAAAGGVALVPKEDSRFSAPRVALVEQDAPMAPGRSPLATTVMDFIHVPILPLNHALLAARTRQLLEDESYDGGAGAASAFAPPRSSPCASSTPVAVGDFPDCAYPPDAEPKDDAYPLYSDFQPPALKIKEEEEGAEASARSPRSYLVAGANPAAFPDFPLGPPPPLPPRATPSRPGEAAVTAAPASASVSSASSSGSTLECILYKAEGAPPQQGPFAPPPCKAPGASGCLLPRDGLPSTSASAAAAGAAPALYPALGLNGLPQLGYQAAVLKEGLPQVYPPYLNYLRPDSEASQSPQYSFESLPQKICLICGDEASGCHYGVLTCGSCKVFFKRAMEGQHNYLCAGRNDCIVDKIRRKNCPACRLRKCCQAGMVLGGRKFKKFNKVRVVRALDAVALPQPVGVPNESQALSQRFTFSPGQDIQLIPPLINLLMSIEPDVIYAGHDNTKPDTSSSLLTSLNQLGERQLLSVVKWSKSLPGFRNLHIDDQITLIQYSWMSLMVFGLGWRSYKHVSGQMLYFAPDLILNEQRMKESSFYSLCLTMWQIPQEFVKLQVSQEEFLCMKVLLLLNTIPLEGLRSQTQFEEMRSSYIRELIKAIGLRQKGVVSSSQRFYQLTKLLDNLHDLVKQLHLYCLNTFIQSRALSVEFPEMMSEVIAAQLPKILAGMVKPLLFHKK
Method in brief: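 Antagonist mode: compounds tested against 1 nM (final) promegestone stimulation in HEK293T cells expressing PR-UAS-bla reporter, 16 hr at 37C, 5% CO2; beta-lactamase activity detected via B/G FRET substrate after 2 hr at room temperature.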

[10] = qHTS assay to identify small molecule antagonists of the progesterone receptor (PR) signaling pathway - cell viability counter screen (AID 1346798); further: series mostly up to about 92 µM; nearly all actives have a fitted effect of over 50% in size
Method in brief: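 Counter screen for cytotoxicity: viability of PR-UAS-bla HEK293T cells was measured with CellTiter-Glo luminescence following 16 hr compound exposure in the presence of R5020.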

[11] = qHTS assay to identify small molecule agonists of the progesterone receptor (PR) signaling pathway - cell viability counter screen (AID 1346799; calls by dose curve; further: nearly all actives have a fitted effect of over 45% in size)
Method in brief: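 Cells (PR-UAS-bla HEK293T) are plated at 3,000/well in 2% charcoal-stripped FBS medium, rested 6 hr, dosed and incubated 16 hr at 37C. CellTiter-Glo is then added and luminescence measured after 30 min at room temperature.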

[12] = qHTS assay to identify small molecule antagonists of the TGF-beta/Smad signaling pathway - cell viability counter screen (AID 1346824); further: nearly all actives have a fitted effect of over 50% in size
Method in brief: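 Cytotoxicity counter-screen run in the same wells as the beta-lactamase Smad reporter read: CellTiter-Glo luminescence after 30 min at room temperature. HEK 293T SBE-bla cells had 5 hr compound exposure at 37 C with TGF-beta1 (0.25 ng/mL stock).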

[13] = qHTS assay to identify small molecule agonists of the TGF-beta/Smad signaling pathway - cell viability counter screen (AID 1346829); further: top concentration of the series differs between compounds; nearly all actives have a fitted effect of over 45% in size
Method in brief: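 Cytotoxicity counter screen: CellTiter-Glo luminescence (30 min, room temperature) measured in the SBE-bla HEK 293T reporter wells after 5 hr compound treatment at 37 C and the 2 hr substrate step.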

[14] = qHTS assay to identify small molecule agonists of the TGF-beta/Smad signaling pathway (AID 1346859; active means well fitted activation curve with a large enough effect in the signal ratio in the repeat runs, not every such curve was filed as active; the % refers to the signal ratio; further: series mostly up to about 77 µM)
Method in brief: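 Reporter line: HEK 293T with stably integrated SBE-controlled beta-lactamase. Compound exposure lasts 5 hr at 37 C and 5% CO2; substrate loading follows for 2 hr at room temperature, with emission read at 460 and 530 nm.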

[15] = target: Estrogen receptor (Homo sapiens) (UniProt P03372); assay: qHTS assay to identify small molecule agonists of the estrogen receptor alpha (ER-alpha) signaling pathway in the presence of an antagonist (AID 1259383; calls by dose curve; further: top concentration of the series differs between compounds; nearly all actives have a fitted effect of over 15% in size)
Chain of Estrogen receptor (Homo sapiens) (P03372 whole entry, looked up): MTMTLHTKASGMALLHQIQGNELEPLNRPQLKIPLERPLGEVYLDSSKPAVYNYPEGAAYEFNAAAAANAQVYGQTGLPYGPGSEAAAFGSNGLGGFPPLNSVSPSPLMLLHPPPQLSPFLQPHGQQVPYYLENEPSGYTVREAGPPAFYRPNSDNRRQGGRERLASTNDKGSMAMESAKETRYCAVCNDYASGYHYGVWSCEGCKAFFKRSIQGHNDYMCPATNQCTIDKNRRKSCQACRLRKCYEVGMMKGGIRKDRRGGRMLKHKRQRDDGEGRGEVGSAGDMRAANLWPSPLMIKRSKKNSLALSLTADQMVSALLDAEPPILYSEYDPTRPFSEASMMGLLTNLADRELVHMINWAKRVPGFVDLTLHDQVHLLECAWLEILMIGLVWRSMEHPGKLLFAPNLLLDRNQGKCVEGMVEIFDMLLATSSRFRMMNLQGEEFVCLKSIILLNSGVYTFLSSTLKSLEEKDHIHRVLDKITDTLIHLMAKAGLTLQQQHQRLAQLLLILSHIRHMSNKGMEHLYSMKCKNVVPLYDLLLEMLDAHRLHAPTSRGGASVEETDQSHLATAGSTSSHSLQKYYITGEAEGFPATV
Method in brief: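 Luminescent ERE-luciferase reporter, VM7Luc4E2 cells (endogenous ER-alpha); 10.0nM ICI-182,780 final; 15-point compound titration; 22hr at 37C; ONE-Glo, 30min RT.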

[16] = target: Progesterone receptor (Homo sapiens) (UniProt P06401); assay: qHTS assay to identify small molecule agonists of the progesterone receptor (PR) signaling pathway (AID 1346784; calls by dose curve; further: nearly all actives have a fitted effect of over 30% in size; further: potency means the concentration at half of the fitted maximal effect)
Method in brief: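 Cells (PR-UAS-bla HEK 293T, GripTite) were plated in assay medium containing 2% charcoal-stripped FBS and incubated 6 hr. Test compounds in DMSO were added for 16 hr at 37C. FRET substrate was then loaded for 2 hr at room temperature before fluorescence reading.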

[17] = target: Thyrotropin-releasing hormone receptor (Homo sapiens) (UniProt P34981); assay: qHTS assay to identify small molecule antagonists of the thyrotropin-releasing hormone receptor (TRHR) signaling pathway (AID 1346877; active means well fitted inhibition curve with a large enough effect in the repeat runs, not every such curve was filed as active; further: series mostly up to about 51 µM)
Chain of Thyrotropin-releasing hormone receptor (Homo sapiens) (P34981 whole entry, looked up): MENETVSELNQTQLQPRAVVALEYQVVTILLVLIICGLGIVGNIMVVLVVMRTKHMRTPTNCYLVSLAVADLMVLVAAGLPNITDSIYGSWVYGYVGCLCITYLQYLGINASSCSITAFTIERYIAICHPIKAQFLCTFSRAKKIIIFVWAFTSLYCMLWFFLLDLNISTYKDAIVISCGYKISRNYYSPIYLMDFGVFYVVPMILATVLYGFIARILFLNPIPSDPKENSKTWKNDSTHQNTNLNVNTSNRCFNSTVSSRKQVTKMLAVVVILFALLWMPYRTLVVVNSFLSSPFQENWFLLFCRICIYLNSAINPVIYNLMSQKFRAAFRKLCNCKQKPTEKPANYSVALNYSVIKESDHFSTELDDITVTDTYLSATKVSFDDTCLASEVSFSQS
Method in brief: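 Calcium signal in dye-loaded TRHR/HEK293 cells; compounds added 5 min before TRH (1 nM final); fluorescence monitored 3 min at 1 s steps.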

[18] = target: Thyrotropin-releasing hormone receptor (Homo sapiens) (UniProt P34981); assay: qHTS assay to identify small molecule agonists of the thyrotropin-releasing hormone receptor (TRHR) signaling pathway (AID 1346891; calls by dose curve;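 further: HEK293 cells expressing TRHR with calcium dye readout; series mostly up to about 58 µM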)
Method in brief: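 Cells: TRHR-Hek293, seeded and incubated 18 h. Dye loading: 2 h at 37 °C. Compound added from DMSO stock by pin tool. Read-out: kinetic calcium fluorescence over 3 min.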

[19] = target: Estrogen receptor beta (Homo sapiens) (UniProt Q92731); assay: qHTS assay to identify small molecule antagonists of the estrogen receptor beta (ER-beta) signaling pathway (AID 1259378; active means well fitted inhibition curve with a large enough effect in the signal ratio in the repeat runs, not every such curve was filed as active; the % refers to the signal ratio)
Chain of Estrogen receptor beta (Homo sapiens) (Q92731 whole entry, looked up): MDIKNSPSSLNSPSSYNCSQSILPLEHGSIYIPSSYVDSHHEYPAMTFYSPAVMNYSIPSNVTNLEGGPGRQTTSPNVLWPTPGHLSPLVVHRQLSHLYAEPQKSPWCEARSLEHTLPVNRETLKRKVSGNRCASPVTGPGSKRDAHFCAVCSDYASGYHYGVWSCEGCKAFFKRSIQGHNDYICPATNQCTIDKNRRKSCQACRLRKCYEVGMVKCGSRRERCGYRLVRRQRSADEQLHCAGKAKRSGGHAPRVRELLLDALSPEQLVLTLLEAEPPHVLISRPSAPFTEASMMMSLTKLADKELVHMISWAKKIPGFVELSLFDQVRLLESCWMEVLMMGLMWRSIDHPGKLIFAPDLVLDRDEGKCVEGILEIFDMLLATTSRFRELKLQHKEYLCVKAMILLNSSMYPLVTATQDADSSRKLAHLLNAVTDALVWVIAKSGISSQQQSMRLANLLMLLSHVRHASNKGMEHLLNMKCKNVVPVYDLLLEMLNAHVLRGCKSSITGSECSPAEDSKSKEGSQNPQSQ
Method in brief: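 Antagonist mode: compounds added to beta-lactamase reporter HEK293T ER-beta-UAS cells stimulated with E2 (1nM final), 16 hr at 37C. LiveBLAzer B/G FRET substrate, 2 hours room temperature, fluorescence read-out.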
On the % scale 0 is the no-effect control and ±100 the full control effect.

C[C@@H](N)C(=O)O
inactive: Potency [2] | Potency [3] | Potency [4] | outcome [5] | outcome [6] | Potency [7] | Potency [8] | Potency [9] | Potency [10] | Potency [11] | outcome [12] | outcome [13] | outcome [14]
active: Potency [1] 21.1 µM

C[C@]12CCC(=O)C=C1CC[C@@H]1[C@@H]2CC[C@@]2(C)[C@H]1CC[C@]2(O)C(=O)CO
inactive: Potency [1] | Potency [2] | Potency [3] | outcome [5] | Potency [15] | outcome [6] | Potency [7] | Potency [8] | Potency [10] | outcome [12] | outcome [13] | outcome [14] | outcome [17] | Potency [18]
active: Potency [16] 8.41 µM

Cc1cc2nc(N)sc2cc1C
active: Potency [3] 30.9 µM
inactive: Potency [1] | Potency [2] | Potency [4] | outcome [6] | Potency [7] | Potency [8] | Potency [16] | Potency [10] | Potency [11] | outcome [12] | outcome [13] | outcome [14]

NC(Cc1ccc(F)cc1)C(=O)O (configuration not stated)
inactive: activity change, negative = inhibition [1] -11.4% [at 8.39 µM] | activity, negative = inhibition [19] 7.98% [at 8.39 µM] | activity change, negative = cytotoxicity [2] -0.068% [at 8.39 µM] | activity change, negative = cytotoxicity [3] 1.35% [at 8.39 µM] | activity change, negative = cytotoxicity [5] 1.79% [at 8.39 µM] | cAMP activity change [6] -1.15% [at 8.39 µM] | activity change, negative = inhibition [7] -1.13% [at 8.39 µM] | activity change, negative = cytotoxicity [8] 2.6% [at 8.39 µM] | activation [16] 0.365% [at 8.39 µM] | activity change, negative = cytotoxicity [10] -3.28% [at 8.39 µM] | activity change, negative = cytotoxicity [11] 1.93% [at 8.39 µM] | viability change, negative = cytotoxic [12] 18.5% [at 6.97 µM] | activity change, negative = cytotoxicity [13] 4.18% [at 6.97 µM] | activation [14] -0.692% [at 6.97 µM] | activity, negative = inhibition [17] -1.45% [at 4.65 µM] | activation [18] 0.148% [at 5.23 µM]

CCCNC(C)(C)COC(=O)c1ccccc1
inactive: Potency [1] | Potency [2] | Potency [3] | outcome [5] | Potency [15] | outcome [6] | Potency [7] | Potency [8] | Potency [16] | Potency [9] | Potency [10] | Potency [11] | outcome [12] | outcome [13] | outcome [14] | outcome [17] | Potency [18]

CC(C)(C)C1CCCCC1=O (configuration not stated)
inactive: Potency [1] | Potency [19] | Potency [2] | Potency [3] | outcome [5] | Potency [15] | Potency [8] | Potency [16] | Potency [9] | Potency [10] | Potency [11] | outcome [13] | outcome [14] | outcome [17] | Potency [18]

CCCCN1C[C@H](O)[C@@H](O)[C@H](O)[C@H]1CO
inactive: Potency [1] | Potency [2] | Potency [3] | outcome [5] | Potency [15] | outcome [6] | Potency [7] | Potency [8] | Potency [16] | Potency [9] | Potency [10] | Potency [11] | outcome [12] | outcome [13] | outcome [14] | outcome [17] | Potency [18]

From PubChem BioAssay (Tox21)
